Test results reported in PubChem BioAssay (Tox21).
Inconclusive results are not listed. Where a call stands in place of a potency, no number is given. Activity calls are given as the source filed them. Calls follow the shape of the dose curve; as a rule, active = well fitted inhibition curve with a large enough effect in the signal ratio in the repeat runs (not every such curve was filed as active); inconclusive = weak or mixed curves, or effect the other way; inactive = no such curve, though single readings can be large or run the other way; the % refers to the signal ratio.

These compounds were tested against Peroxisome proliferator-activated receptor delta (Homo sapiens) (UniProt Q03181) (assay: qHTS assay to identify small molecule antagonists of the peroxisome proliferator-activated receptor delta (PPARd) signaling pathway (AID 743215;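 also: cells stimulated with agonist L165041 at 300 nM final during compound exposure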)). Conditions: HEK293H PPARd-UAS-bla, beta-lactamase FRET ratio, antagonist, 17 h; series mostly up to 62 µM.
Sequence of Peroxisome proliferator-activated receptor delta (Homo sapiens) (Q03181 whole entry, looked up): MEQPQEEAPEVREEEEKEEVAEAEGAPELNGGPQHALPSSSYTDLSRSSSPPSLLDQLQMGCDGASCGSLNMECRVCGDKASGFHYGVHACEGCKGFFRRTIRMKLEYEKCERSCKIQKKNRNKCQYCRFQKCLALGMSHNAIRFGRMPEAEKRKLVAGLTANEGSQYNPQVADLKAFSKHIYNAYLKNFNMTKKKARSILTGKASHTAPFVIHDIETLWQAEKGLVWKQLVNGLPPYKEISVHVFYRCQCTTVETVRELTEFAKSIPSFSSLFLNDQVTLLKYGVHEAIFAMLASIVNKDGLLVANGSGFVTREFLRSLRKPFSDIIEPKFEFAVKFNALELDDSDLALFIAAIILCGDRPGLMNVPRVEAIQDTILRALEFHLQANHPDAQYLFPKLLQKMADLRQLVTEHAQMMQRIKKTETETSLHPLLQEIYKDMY
Text: U.S. Tox21 Program National Center for Advancing Translational Sciences [NCATS] NIH Chemical Genomics Center [NCGC] U.S. Environmental Protection Agency [EPA] National Institutes of Environmental Health Sciences [NIEHS] National Toxicology Program [NTP] U.S. Food and Drug Administration [FDA] Tox21 Assay Overview: The peroxisome proliferator-activated receptors (PPARs) are lipid-activated transcription factors of the nuclear receptor superfamily with three distinct subtypes namely PPAR alpha, PPAR delta (PPARd) and PPAR gamma. All these subtypes heterodimerizes with Retinoid X receptor (RXR) and have different physiological functions. […] To identify the compounds that inhibit PPAR-delta signaling, GeneBLAzer PPAR delta UAS-bla HEK293H cell line (Invitrogen, Carlsbad, CA, USA) containing a beta-lactamase reporter gene under the control of an Upstream Activator Sequence (UAS) was used to screen the Tox21 compound library.
Tox21 Assay Protocol Summary: PPARd-bla cells were dispensed at 3000 cells/5uL/well in 1536-well black wall/clear bottom plates using a Multidrop Combi (Thermo Fisher Scientific, Waltham, MA) dispenser. After the assay plates were incubated at 37 C and 5% CO2 for 5 h, 23 nL of compounds dissolved in DMSO, positive controls or DMSO only was transferred to the assay plate by a Pintool station (Kalypsys, San Diego, CA), followed by addition of 1ul L165041 (300 nM, final concentration in the wells). The assay plates were incubated at 37 C for 17 h, and then 1 uL of LiveBLAzerTM B/G FRET substrate was added using a Bioraptr Flying Reagent Dispenser (FRD) workstation (Beckman Coulter, Indianapolis, IN, USA). The assay plates were incubated at room temperature for 2 h and fluorescence intensity was measured by an Envision plate reader (PerkinElmer, Shelton, CT).
Potency is read from the fitted curve at half-maximal effect.

Row | SMILES | Potency
1 | BrCCCBr | inactive
2 | COc1ccc2c(c1OC)C(=O)O[C@@H]2[C@H]1c2cc3c(cc2CCN1C)OCO3 | inactive
3 | CC(C)=CCN1CC[C@@]2(C)c3cc(O)ccc3C[C@@H]1[C@@H]2C | inactive
4 | CCN(CC)Cc1nccn1-c1ccc([N+](=O)[O-])cc1C(=O)c1ccccc1Cl | inactive
5 | CC(Cc1ccccc1)N(C)Cc1ccco1 (stereo not given) | inactive
6 | C#CCC1=C(C)C(OC(=O)C2C(C=C(C)C)C2(C)C)CC1=O (stereo not given) | inactive
7 | Cc1cc2c3c(c1)C(c1ccccc1)=N[C@@H](NC(=O)c1ccncc1)C(=O)N3CC2 | inactive
8 | Nc1ccccc1-c1ccccc1 | inactive
9 | O=[N+]([O-])c1ccc(Cl)c(Cl)c1Cl | inactive
10 | Cc1cccc(Cc2cnc[nH]2)c1C | inactive
11 | S=C=NCCc1ccccc1 | inactive
12 | CCOP(=O)(Sc1ccccc1)Sc1ccccc1 | inactive
13 | Oc1ccc(Cl)c(Cl)c1 | inactive
14 | COCCC#N | inactive
15 | CCCCC(CC)COC(=O)c1ccccc1C(=O)OCC(CC)CCCC (stereo not given) | inactive
16 | O=c1[nH]c(Cl)c(Cl)cc1Cl | inactive
17 | CC1CCCC1 | inactive
18 | Cc1ccn2nc(S(=O)(=O)Nc3c(F)cccc3F)nc2n1 | inactive
19 | CSC(C)(C)/C=N/O | inactive
20 | O=C(O)CCCCCCNC1c2ccccc2CCc2ccccc21 | inactive

Row | SMILES | Potency
21 | CC(C)C(Br)C(=O)NC(N)=O (stereo not given) | inactive
22 | COc1ccc2[nH]cc(CCN(C(C)C)C(C)C)c2c1 | inactive
23 | CNC(=O)CSP(=O)(OC)OC | inactive
24 | O=[N+]([O-])c1ccc(CCl)cc1 | inactive
25 | BrCC(Br)(Br)Br | inactive
26 | COc1cnc(OC)n2nc(NS(=O)(=O)c3c(OCC(F)F)cccc3C(F)(F)F)nc12 | inactive
27 | Clc1ccc(C(Cl)(Cl)Cl)cc1Cl | inactive
28 | CN=C=O | inactive
29 | O=c1c2ccccc2c(=O)c2c1cc(Cl)c1[nH]c3c([nH]c12)c(Cl)cc1c(=O)c2ccccc2c(=O)c13 | inactive
30 | C=CC(=O)[O][Sn]([CH2]CCC)([CH2]CCC)[CH2]CCC | 776 nM (active)
31 | c1ccc(Nc2ccc(Nc3ccccc3)cc2)cc1 | inactive
32 | COP(=S)(OC)Oc1ccc([N+](=O)[O-])c(C)c1 | inactive
33 | CCNS(=O)(=O)C(F)(F)C(F)(F)C(F)(F)C(F)(F)C(F)(F)C(F)(F)C(F)(F)C(F)(F)F | inactive
34 | O=Cc1ccccc1 | inactive
35 | O=S(=O)(O)F | inactive
36 | C[N+]1(C)[C@@H]2CC[C@H]1CC(OC(=O)C(CO)c1ccccc1)C2 (stereo not given in full) | inactive
37 | OCC(Br)CBr (stereo not given) | inactive
38 | CCC(C)Nc1c([N+](=O)[O-])cc(C(C)(C)C)cc1[N+](=O)[O-] (stereo not given) | inactive
39 | c1ccc(N=NNc2ccccc2)cc1 | inactive
40 | CCCCCCCCCCCCCCn1cc[n+](C)c1 | inactive
